ELG1 repair inh = inhibitors of ELG1-dependent DNA repair in HEK293T cells. 330,000 compounds, 2.3% hits. HEK293T ELG1-luciferase reporter, luminescence, 16 h; DNA damage induced by 5-fluorouridine. Potency, µM (titrated, usually from 46.1 µM), inactives show top-dose activity change, negative = inhibition, usual class: inhibitors. AID 504467; further: on the % scale 0 is the no-effect control and ±100 the full control effect; nearly all actives have a fitted effect of over 55% in size
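Step one: seed 2,000 cells per well. Step two: pin-transfer compound or DMSO alongside 5-fluorouridine. Step three: incubate 16 hr, 37 °C, 5% CO2. Step four: add ONE-Glo, wait 30 min, read luminescence.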
KB-3-1 cytotox = KB-3-1 parental cell cytotoxicity; KB-3-1 viability, CellTiter-Glo ATP luminescence, 72 h; 400,000 compounds, 1.4% hits; Potency, µM (highest dose often 46.1 µM), usual class: cytotoxic; further: on the % scale 0 is the no-effect control and ±100 the full control effect; nearly all actives have a fitted effect of over 60% in size
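Here the drug-naive KB-3-1 line serves as comparator for MDR sub-line selectivity; cells received compound titrations, 72 h at 37 °C, then CellTiter-Glo readout.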
MCF10A rereplic = induces DNA re-replication in MCF 10a normal breast cells; 350,000 compounds, 2.9% hits; MCF 10A DNA re-replication, Hoechst nuclear intensity, 48 h; AID 624296; Potency, µM (highest dose often 46.1 µM), for the others: at the highest dose activity, positive = re-replication, most hits filed as activators; further: % of control where 0% means no effect; nearly all actives have a fitted effect of over 50% in size
SW480 rerep = induces DNA re-replication in SW480 colon adenocarcinoma cells; AID 624297; SW480 DNA re-replication, Hoechst DNA content imaging, 48 h; 340,000 compounds, 1.8% hits; Potency, µM (titrated, usually from 46.1 µM), inactives show top-dose re-replication activation, usual class: activators; further: % of control where 0% means no effect; nearly all actives have a fitted effect of over 55% in size
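Image-based read-out: total Hoechst fluorescence of nuclei (405 nm excitation, 500-530 nm emission), with hits raising the fraction of high-intensity nuclei. SW480 colon cells incubated 48 hr with compounds at 37 C.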
KB-V1 cytotox = KB-V1 MDR subline cytotoxicity. KB-V1 MDR cells viability, CellTiter-Glo, 72 h. Potency, µM (highest dose often 46.1 µM), usual class: cytotoxic. 400,000 compounds, 3.4% hits. AID 1347076; further: on the % scale 0 is the no-effect control and ±100 the full control effect; nearly all actives have a fitted effect of over 60% in size
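Cytotoxicity toward P-gp-expressing KB-V1 cells was determined as loss of CellTiter-Glo luminescence after 72 h at 37 degrees C. Compounds were tested in quantitative HTS format across a concentration range, with curves fitted to normalized data.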
The depositor's hits bear a star; [ ] = remark or other dose. This is a sample that favours compounds with a hit; in the whole collection about 8.1% have one here. The call rests on the fitted dose curve; in most records, active means well fitted curve in the direction sought with a large enough effect; inconclusive means small, poorly fitted or top-dose-only effect, or another doubt; inactive means no such curve, though single readings can be large; an effect the other way counts as inactive or inconclusive. Potency means the concentration at half of the fitted maximal effect.

For COc1cccc(CN(C)C(=O)CN2C(=O)NC3(CCCc4ccccc43)C2=O)c1 (stereo unspecified) the results were ELG1 repair inh 9%, KB-3-1 cytotox inactive, MCF10A rereplic -3%, SW480 rerep -3% and KB-V1 cytotox 21µM*.
`CCS(=O)(=O)N(CC(=O)Nc1cccc2ccccc12)c1ccc(OC)cc1` gave ELG1 repair inh inconclusive, KB-3-1 cytotox inactive, MCF10A rereplic 4%, SW480 rerep -1% and KB-V1 cytotox 13µM*.
O=C1C(c2ccncc2)N(CCC2=CCCCC2)C(=O)CN1C1CCCCC1 (stereo unspecified) was read as ELG1 repair inh -7%, KB-3-1 cytotox inactive, MCF10A rereplic -9%, SW480 rerep 14% and KB-V1 cytotox 11µM*.
Screening Cc1ccc(S(=O)(=O)Nc2cccnc2Oc2ccc(Cl)cc2)cc1 returned ELG1 repair inh 8%, KB-3-1 cytotox inactive, MCF10A rereplic 1%, SW480 rerep -9% and KB-V1 cytotox inactive.
`COc1ccc(-c2sc3ccc(N4CCOCC4)cc3c2C#CCO)cc1` gave ELG1 repair inh 5.2µM*, KB-3-1 cytotox inactive, MCF10A rereplic 12µM*, SW480 rerep inconclusive and KB-V1 cytotox inactive.
`O=C(O)/C=C/C(=O)Nc1cccc2c1-c1ccccc1C2=O` gave KB-3-1 cytotox inactive, MCF10A rereplic inconclusive, SW480 rerep 8% and KB-V1 cytotox inactive.
`CC(=O)n1cc(N(C(=O)CCl)c2ccccc2)c2ccccc21` gave ELG1 repair inh inconclusive, KB-3-1 cytotox inconclusive, MCF10A rereplic 16µM*, SW480 rerep 1.6µM* and KB-V1 cytotox inconclusive.
`O=S1(=O)CC(O)C(NCc2cccnc2)C1` (stereo unspecified) gave ELG1 repair inh 6%, KB-3-1 cytotox inactive, MCF10A rereplic 5.2µM*, SW480 rerep 2.1µM* and KB-V1 cytotox inactive.
Screening O=C(Cn1ncc2c([nH]c3ccccc32)c1=O)NCCCN1CCN(c2ccccc2)CC1 returned ELG1 repair inh 3%, KB-3-1 cytotox inactive, MCF10A rereplic 0%, SW480 rerep -2% and KB-V1 cytotox inactive.
O=C(CN1CCN(c2ccc(O)cc2)CC1)Nc1cc(S(=O)(=O)N2CCCC2)ccc1Cl was read as ELG1 repair inh 23µM*, KB-3-1 cytotox inactive, MCF10A rereplic 11%, SW480 rerep inconclusive and KB-V1 cytotox inactive.
Screening COc1ccc(/C=N/Nc2ncc(C(F)(F)F)cc2Cl)c(OC)c1OC returned ELG1 repair inh 16%, KB-3-1 cytotox inactive, MCF10A rereplic 17%, SW480 rerep -7% and KB-V1 cytotox inactive.
Screening CC(=O)NC1=CC(=O)c2nonc2C1=O returned KB-3-1 cytotox 5.2µM* and KB-V1 cytotox inactive.
`CCCCCn1c(=O)c(C(=O)c2ccccc2)nc2ccccc21` gave ELG1 repair inh -17%, KB-3-1 cytotox inconclusive, MCF10A rereplic -1%, SW480 rerep -5% and KB-V1 cytotox 12µM*.
For CC1Cc2cc(S(=O)(=O)N3CCC(C(=O)N(C)Cc4ccccc4)CC3)ccc2N1C(=O)C1CC1 (stereo unspecified) the results were ELG1 repair inh 21µM*, KB-3-1 cytotox inactive, MCF10A rereplic 1%, SW480 rerep 1% and KB-V1 cytotox inactive.
Screening CCN(Cc1nc2ccccc2c(=O)[nH]1)C(=O)c1cccc(NC(=O)c2cccs2)c1 returned ELG1 repair inh inconclusive, KB-3-1 cytotox inactive, MCF10A rereplic 9%, SW480 rerep 0% and KB-V1 cytotox inactive.
For Cc1noc(C)c1NC(=O)N(C)C[C@H]1Oc2ccc(NC(=O)NC3CCCCC3)cc2C(=O)N([C@H](C)CO)C[C@@H]1C the results were ELG1 repair inh -2%, KB-3-1 cytotox inactive, MCF10A rereplic -3%, SW480 rerep -30% and KB-V1 cytotox inactive.
Screening Cc1ccc(C(=O)Nc2nnc(COCCO)s2)cc1 returned KB-3-1 cytotox inactive and KB-V1 cytotox inactive.
`COc1ccc(-c2cc(-c3ccc(C)cc3)n[nH]2)c(O)c1` gave ELG1 repair inh inconclusive, KB-3-1 cytotox inactive, MCF10A rereplic 26%, SW480 rerep inconclusive and KB-V1 cytotox inactive.
For COc1ccc(NC(=O)c2ccc3[nH]c(C)cc(=O)c3c2)cc1 the results were KB-3-1 cytotox inactive and KB-V1 cytotox inconclusive.
`CCOc1ccccc1NC(=O)CCC(=O)Nc1ccccc1OCC` gave ELG1 repair inh inconclusive, KB-3-1 cytotox inactive, MCF10A rereplic -4%, SW480 rerep -5% and KB-V1 cytotox inactive.
CCCC[n+]1c2ccccc2cc2ccccc21 was read as ELG1 repair inh inconclusive, KB-3-1 cytotox 16µM*, MCF10A rereplic 3%, SW480 rerep inconclusive and KB-V1 cytotox inactive.
For CCOc1ccc(/C=C/C2=NNC(=O)CC2)cc1 the results were ELG1 repair inh inconclusive, KB-3-1 cytotox inactive, MCF10A rereplic 1%, SW480 rerep 15% and KB-V1 cytotox 1.8µM*.
CNc1oc(/C=C/c2ccccc2)nc1C#N was read as ELG1 repair inh inconclusive, KB-3-1 cytotox inactive, MCF10A rereplic 21µM*, SW480 rerep inconclusive and KB-V1 cytotox inactive.
`CC(=O)N1c2ccc(S(=O)(=O)N3c4ccccc4CC3C)cc2CC1C` (stereo unspecified) gave ELG1 repair inh 10%, KB-3-1 cytotox inactive, MCF10A rereplic -7%, SW480 rerep -10% and KB-V1 cytotox inactive.
Screening Cc1occc1-c1nnc(SCC(=O)Nc2ccccc2-c2ccccc2)n1C returned ELG1 repair inh inconclusive, KB-3-1 cytotox inactive, MCF10A rereplic -2%, SW480 rerep 1%[9.22 µM] and KB-V1 cytotox inactive.
Screening C/C(=N\Nc1cc(C)nc(-c2ccccc2O)n1)c1ccccc1 returned ELG1 repair inh inconclusive, KB-3-1 cytotox inactive, MCF10A rereplic inconclusive, SW480 rerep inconclusive and KB-V1 cytotox inactive.
Screening COc1ccc(CN(C)Cc2c(O)ccc3cc(Br)ccc23)cc1OC returned ELG1 repair inh 14%, KB-3-1 cytotox inactive, MCF10A rereplic inconclusive, SW480 rerep 2% and KB-V1 cytotox inactive.
CCC1(CC)CNC(=O)NC1 was read as KB-3-1 cytotox inactive, MCF10A rereplic -27%, SW480 rerep 6% and KB-V1 cytotox inconclusive.
`O=C1CCC(/C=C/c2ccccc2)=NN1Cc1ccccc1Cl` gave ELG1 repair inh -11%, KB-3-1 cytotox inactive, MCF10A rereplic 13%, SW480 rerep 1% and KB-V1 cytotox inactive.
Screening COc1ccc(-c2cc3ccc(O)cc3oc2=O)cc1OC returned ELG1 repair inh inconclusive, KB-3-1 cytotox inactive, MCF10A rereplic inconclusive, SW480 rerep 10µM* and KB-V1 cytotox inactive.
